# According to the supplement of paper PMC8728848:
# This is one part of a sample in which the strongest signals are shown more often than they occur.
# B1: OGAN (protein)
# chain: MVQKESQATLEERESELSSNPAASAGASLEPPAAPAPGEDNPAGAGGAAVAGAAGGARRFLCGVVEGFYGRPWVMEQRKELFRRLQKWELNTYLYAPKDDYKHRMFWREMYSVEEAEQLMTLISAAREYEIEFIYAISPGLDITFSNPKEVSTLKRKLDQVSQFGCRSFALLFNDIDHNMCAADKEVFSSFAHAQVSITNEIYQYLGEPETFLFCPTEYCGTFCYPNVSQSPYLRTVGEKLLPGIEVLWTGPKVVSKEIPVESIEEVSKIIKRAPVIWDNIHANDYDQKRLFLGPYKGRSTELIPRLKGVLTNPNCEFEANYVAIHTLATWYKSNMNGVRKDVVMTDSEDSTVSIQIKLENEGSDEDIETDVLYSPQMALKLALTEWLQEFGVPHQY
# Legend:
# Experiment in all cases: glycan array binding signal (z-score within array); higher = stronger binding
# Details in all cases: glycan notation: IUPAC condensed, linker removed
# [1] = target: Fuc(a1-2)Gal(b1-3)[Fuc(a1-4)]GlcNAc(b1-2)Man(a1-3)[Fuc(a1-2)Gal(b1-3)[Fuc(a1-4)]GlcNAc(b1-2)Man(a1-3)]Man(b1-4)GlcNAc(b1-4)GlcNAc
# Procedure, shortened: (§1)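 Glycan array data were curated from 3228 arrays in the Consortium for Functional Glycomics database and kept only where the protein sequence was available. Glycan names were converted to IUPAC-condensed notation, and columns mapping to the same glycan were averaged. The binding signal is a within-array Z-score, averaged across arrays of the same protein sequence at different concentrations or buffers and across linkers. Negative Z-scores can be read as non-binding.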
# [2] = target: Fuc(a1-2)Gal(b1-4)GlcNAc(b1-2)Man(a1-3)[Fuc(a1-2)Gal(b1-4)GlcNAc(b1-2)Man(a1-6)]Man(b1-4)GlcNAc(b1-4)[Fuc(a1-6)]GlcNAc
# Procedure, shortened: as §1
# [3] = target: Fuc(a1-2)Gal(b1-4)GlcNAc(b1-2)[Fuc(a1-2)Gal(b1-4)GlcNAc(b1-4)]Man(a1-3)[Fuc(a1-2)Gal(b1-4)GlcNAc(b1-2)Man(a1-6)]Man(b1-4)GlcNAc(b1-4)GlcNAc
# Procedure, shortened: as §1
# [4] = target: Fuc(a1-2)Gal(b1-4)GlcNAc(b1-3)[Fuc(a1-2)Gal(b1-4)GlcNAc(b1-6)]GalNAc
# Procedure, shortened: as §1
# [5] = target: Fuc(a1-2)Gal6S(b1-3)GlcNAc6S
# Procedure, shortened: as §1
# [6] = target: Fuc(a1-2)[Gal(a1-3)]Gal(b1-3)GalNAc
# Procedure, shortened: as §1
# [7] = target: Fuc(a1-2)[Gal(a1-3)]Gal(b1-4)GlcNAc(b1-3)[Fuc(a1-2)[Gal(a1-3)]Gal(b1-4)GlcNAc(b1-6)]GalNAc
# Procedure, shortened: as §1
# [8] = target: Fuc(a1-2)[GalNAc(a1-3)]Gal(b1-3)GalNAc(a1-3)[Fuc(a1-2)]Gal(b1-4)GlcNAc
# Procedure, shortened: as §1
# [9] = target: Fuc(a1-2)[GalNAc(a1-3)]Gal(b1-3)GalNAc(b1-3)Gal(a1-4)Gal(b1-4)Glc
# Procedure, shortened: as §1
# [10] = target: Fuc(a1-2)[GalNAc(a1-3)]Gal(b1-4)GlcNAc
# Procedure, shortened: as §1
# [11] = target: Fuc(a1-2)[GalNAc(a1-3)]Gal(b1-4)GlcNAc(b1-3)Gal(b1-4)GlcNAc(b1-3)Gal(b1-4)GlcNAc
# Procedure, shortened: as §1
# [12] = target: Fuc(a1-2)[GalNAc(a1-3)]Gal(b1-4)[Fuc(a1-3)]GlcNAc
# Procedure, shortened: as §1
# [13] = target: Fuc(a1-2)[GalNAc(a1-4)]Gal(b1-4)GlcNAc
# Procedure, shortened: as §1
# [14] = target: Fuc(a1-3)[Gal(b1-4)]GlcNAc6S
# Procedure, shortened: as §1
# [15] = target: Fuc(a1-3)[Gal3S(b1-4)]GlcNAc
# Procedure, shortened: as §1
# [16] = target: Fuc(a1-3)[Gal3S(b1-4)]GlcNAc6S
# Procedure, shortened: as §1
# [17] = target: Gal(a1-3)Gal(b1-4)GlcNAc(b1-2)Man
# Procedure, shortened: as §1
# [18] = target: Gal(a1-3)Gal(b1-4)[Fuc(a1-3)]GlcNAc(b1-2)Man(a1-3)[Gal(a1-3)Gal(b1-4)[Fuc(a1-3)]GlcNAc(b1-2)Man(a1-6)]Man(b1-4)GlcNAc(b1-4)GlcNAc
# Procedure, shortened: as §1
# [19] = target: Gal(b1-3)GalNAc(b1-4)Gal(b1-4)Glc
# Procedure, shortened: as §1
# [20] = target: Gal(b1-3)GlcNAc(b1-2)Man(a1-3)[Gal(b1-3)GlcNAc(b1-2)Man(a1-6)]Man(b1-4)GlcNAc(b1-4)[Fuc(a1-6)]GlcNAc
# Procedure, shortened: as §1
# [21] = target: Gal(b1-3)GlcNAc(b1-3)Gal(b1-4)GlcNAc(b1-2)[Gal(b1-3)GlcNAc(b1-3)Gal(b1-4)GlcNAc(b1-6)]Man(a1-6)[Gal(b1-3)GlcNAc(b1-3)Gal(b1-4)GlcNAc(b1-2)Man(a1-3)]Man(b1-4)GlcNAc(b1-4)[Fuc(a1-6)]GlcNAc
# Procedure, shortened: as §1
# [22] = target: Gal(b1-3)[Fuc(a1-4)]GlcNAc(b1-2)Man
# Procedure, shortened: as §1
# [23] = target: Gal(b1-4)GlcNAc(b1-2)Man(a1-3)[Gal(b1-4)GlcNAc(b1-2)Man(a1-6)][Gal(b1-4)GlcNAc(b1-4)]Man(b1-4)GlcNAc(b1-4)[Fuc(a1-6)]GlcNAc
# Procedure, shortened: as §1
# [24] = target: Gal(b1-4)GlcNAc(b1-3)Gal(b1-4)GlcNAc(b1-2)[Gal(b1-4)GlcNAc(b1-3)Gal(b1-4)GlcNAc(b1-6)]Man(a1-6)[Gal(b1-4)GlcNAc(b1-3)Gal(b1-4)GlcNAc(b1-2)Man(a1-3)]Man(b1-4)GlcNAc(b1-4)[Fuc(a1-6)]GlcNAc
# Procedure, shortened: as §1
# [25] = target: Gal(b1-4)GlcNAc(b1-3)Gal(b1-4)GlcNAc(b1-3)Gal(b1-4)GlcNAc(b1-2)[Gal(b1-4)GlcNAc(b1-3)Gal(b1-4)GlcNAc(b1-3)Gal(b1-4)GlcNAc(b1-6)]Man(a1-6)[Gal(b1-4)GlcNAc(b1-3)Gal(b1-4)GlcNAc(b1-3)Gal(b1-4)GlcNAc(b1-2)Man(a1-3)]Man(b1-4)GlcNAc(b1-4)[Fuc(a1-6)]GlcNAc
# Procedure, shortened: as §1
# [26] = target: Gal(b1-4)GlcNAc(b1-3)Gal(b1-4)GlcNAc(b1-3)Gal(b1-4)GlcNAc(b1-3)Gal(b1-4)GlcNAc(b1-3)Gal(b1-4)GlcNAc(b1-2)Man(a1-3)[Gal(b1-4)GlcNAc(b1-3)Gal(b1-4)GlcNAc(b1-3)Gal(b1-4)GlcNAc(b1-3)Gal(b1-4)GlcNAc(b1-3)Gal(b1-4)GlcNAc(b1-2)Man(a1-6)]Man(b1-4)GlcNAc(b1-4)[Fuc(a1-6)]GlcNAc
# Procedure, shortened: as §1
# [27] = target: Gal(b1-4)GlcNAc(b1-3)[GlcNAc(b1-6)]Gal(b1-4)GlcNAc
# Procedure, shortened: as §1
# [28] = target: Gal(b1-4)GlcNAc(b1-6)GalNAc
# Procedure, shortened: as §1
# Gal3S(b1-4)GlcNAc = target: Gal3S(b1-4)GlcNAc
# Procedure, shortened: as §1
binder,measurement,setting,value
B1,glycan array binding signal (z-score),[1],0.055
same,glycan array binding signal (z-score),[2],-0.047
same,glycan array binding signal (z-score),[3],-0.036
same,glycan array binding signal (z-score),[4],-0.036
same,glycan array binding signal (z-score),[5],0.263
same,glycan array binding signal (z-score),[6],0.104
same,glycan array binding signal (z-score),[7],0.056
same,glycan array binding signal (z-score),[8],23.3
same,glycan array binding signal (z-score),[9],7.17
same,glycan array binding signal (z-score),[10],-0.083
same,glycan array binding signal (z-score),[11],-0.044
same,glycan array binding signal (z-score),[12],-0.028
same,glycan array binding signal (z-score),[13],-0.033
same,glycan array binding signal (z-score),[14],-0.052
same,glycan array binding signal (z-score),[15],0.055
same,glycan array binding signal (z-score),[16],-0.076
same,glycan array binding signal (z-score),[17],-0.037
same,glycan array binding signal (z-score),[18],-0.048
same,glycan array binding signal (z-score),[19],-0.029
same,glycan array binding signal (z-score),[20],-0.064
same,glycan array binding signal (z-score),[21],0.166
same,glycan array binding signal (z-score),[22],-0.036
same,glycan array binding signal (z-score),[23],-0.086
same,glycan array binding signal (z-score),[24],-0.01
same,glycan array binding signal (z-score),[25],-0.03
same,glycan array binding signal (z-score),[26],-0.001
same,glycan array binding signal (z-score),[27],-0.059
same,glycan array binding signal (z-score),[28],-0.053
same,glycan array binding signal (z-score),Gal3S(b1-4)GlcNAc,-0.067
